# Mcl1 Bid PPI = Mcl-1/Bid interaction inhibition. TR-FRET Mcl-1/Bid-Dy647 peptide binding, 1536-well. inhibition, % at 21.7 µM. actives 0.97% (n = 220,000);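 active means compounds that cut the binding signal by more than half at the single screening dose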;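 further: His-tagged Mcl-1 with europium anti-His antibody binding Bid BH3 peptide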
# Target sequence (Q07820 whole entry, looked up): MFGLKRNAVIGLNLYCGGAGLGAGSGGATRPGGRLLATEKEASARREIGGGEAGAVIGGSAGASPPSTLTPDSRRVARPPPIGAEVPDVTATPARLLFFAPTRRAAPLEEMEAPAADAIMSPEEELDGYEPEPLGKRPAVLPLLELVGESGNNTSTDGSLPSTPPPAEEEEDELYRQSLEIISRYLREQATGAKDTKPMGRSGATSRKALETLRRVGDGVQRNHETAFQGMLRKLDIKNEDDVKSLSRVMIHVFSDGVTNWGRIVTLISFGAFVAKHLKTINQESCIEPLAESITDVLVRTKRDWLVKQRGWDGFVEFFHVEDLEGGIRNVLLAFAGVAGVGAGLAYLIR
# MCL1-BIM inh = disrupts human MCL1 binding to BIM-BH3 peptide; Q07820; GST-MCL1 / FITC-Bim-BH3 fluorescence polarization; inhibition, % at 10.9 µM; actives 0.68% (n = 320,000);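 active means inhibition above the mean inhibition of all tested compounds plus 3 SD, set per campaign, cut at about 40% in these data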;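 further: higher means more loss of mP so more displacement of Bim peptide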
# Mcl1 Noxa PPI = disrupts binding of human Mcl-1 to Noxa peptide; Q07820; AID 1022; inhibition, % at 21.7 µM; actives 1.5% (n = 220,000); TR-FRET Mcl-1/Noxa peptide binding, 2 h;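 active means compounds that cut the protein-peptide binding signal by more than 50% relative to plate controls in a single-dose test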;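 further: His-tagged Mcl-1 with rhodamine Noxa BH3 peptide and terbium anti-His antibody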
# Bim-Mcl-1 = human Bim-Mcl-1 interaction inhibition; Bead-based flow cytometry, Bim peptide-Mcl-1 binding; actives 0.1% (n = 190,000); Q07820; AID 1009; inhibition, % at 10 µM; in the data active means inhibition above about 40%
# Hits are given with their value; . = inactive; / = no result shown. Rows were chosen to be rich in hits. Some 2% of all compounds tested hit in one or more screens of this group.
SMILES,Mcl1 Bid PPI,MCL1-BIM inh,Mcl1 Noxa PPI,Bim-Mcl-1
COCCN1C=C2C(=O)C(C)(OC(=O)CCC(=O)OC)C(=O)C=C2C=C1C1CC1 (stereo unspecified),.,.,.,/
Cc1ccc(N=C2NC(=O)/C(=C/C=C/c3ccco3)S2)cc1,.,.,82,.
O=c1c(Cl)c(N2CCOCC2)cnn1-c1ncc(C(F)(F)F)cc1Cl,.,.,.,.
CCc1nc(SCc2ccc(OCC(C)C)cc2)n[nH]1,/,.,/,/
CCOC(=O)NNc1ccc2nonc2c1[N+](=O)[O-],.,.,97,/
CCCn1c(CN2CCN(C(=O)OCC)CC2)nc2cc(NC(=O)CC)ccc21,/,.,/,/
CCc1c(-c2ccccc2)nc2sc3c(c2c1N)CCCC3,.,.,.,/
CC(C)N(Cc1cn[nH]c1-c1ccc(-c2ccccc2)cc1)Cc1nccn1C,.,.,.,.
C/C=C\C=C/C(=O)Nc1cccc(C2=NOC3(C2)C[C@@H](C(N)=O)N(C(=O)/C=C/C=C\C)C3)c1 (stereo partly specified),.,.,54.3,/
O=C(N/N=C/c1cccnc1)c1ccc(CN2c3cccc4cccc(c34)S2(=O)=O)cc1,.,.,66,.
Nc1ccc(S(=O)(=O)Nc2cnc3ccccc3n2)cc1,.,.,.,/
CC(C)=CCc1c(O)cc2oc3c(CC=C(C)C)c(O)c(O)c(CC=C(C)C)c3c(=O)c2c1O,.,.,60,/
O=C(O)c1ccccc1C(=O)c1ccc(Br)s1,.,.,54,.
C/C=C\C=C/C(=O)Nc1cccc(C2=NOC3(C2)C[C@@H](C(N)=O)N(C(=O)/C=C/CC)C3)c1 (stereo partly specified),.,.,.,/
O=[N+]([O-])c1cccc(-c2ccc(C(=S)N3CCOCC3)o2)c1,.,.,.,.
c1ccc2c(c1)nnn2-c1ncnc2sc3c(c12)CCCC3,79.9,.,.,.
COC(=O)CCCC1=CC2=CC(=O)C(C)(OC(=O)c3cccs3)C(=O)C2=CN1C1CCCC1 (stereo unspecified),.,.,.,/
CCN(CC)c1ccc(NC(=O)Nc2cccc(C(C)=O)c2)cc1,.,.,85.5,.
Cc1ccc(N=C2NC(=O)S/C2=C\c2ccco2)cc1,.,.,83,.
O=C(c1cccc(C(=O)N2CCN(c3ncccn3)CC2)c1)N1CCN(c2ncccn2)CC1,.,.,.,.
CNNC(=O)C(=O)NNS(=O)(=O)c1ccccc1,85.7,.,.,.
CN(Cc1ccccc1)Cc1nc2c([nH]1)c(=O)[nH]c(=O)n2C,97.2,.,/,.
COc1ccc(C2(C)NC(=O)N(CC(=O)NCCC3=CCCCC3)C2=O)cc1OC (stereo unspecified),84,.,.,.
COc1ccc(Cn2nnnc2C(c2ccccc2OC)N2CCC(C(N)=O)CC2)cc1 (stereo unspecified),.,.,.,.
Cc1cc(NS(=O)(=O)c2ccc(Nc3nc(-c4ccc(C)c(C)c4)cs3)cc2)no1,.,.,.,.
SMILES,Mcl1 Bid PPI,MCL1-BIM inh,Mcl1 Noxa PPI,Bim-Mcl-1
Cc1cccc(Cn2c(N3CCc4ccccc4C3)nc3c2c(=O)[nH]c(=O)n3C)c1,.,.,62.8,.
COc1ccc(NS(=O)(=O)c2ccc(N3CCCC3)c(NC(=S)Nc3cccc(S(=O)(=O)N(C)C)c3)c2)cc1,.,.,62,.
COCCn1cnnc1SCC(=O)Nc1cccc(S(=O)(=O)N2CCCCCC2)c1,54,.,.,.
COc1ccc(C)cc1-n1nnnc1SC/C(O)=C(\C#N)c1nc2ccccc2[nH]1,.,.,.,.
FC(F)(F)c1cnc(Nc2ccc(N3CCOCC3)cc2)c(Cl)c1,.,.,61.0,.
C=C(C)C(=O)Nc1cccc(C2=NOC3(C2)C[C@H](C(N)=O)N(C(=O)COc2ccc(Cl)cc2)C3)c1 (stereo partly specified),.,.,68.6,/
CCCCC1=CC2=C(c3ccco3)C(=O)C(C)(OC(=O)c3ccc(OC)cc3)C(=O)C2=CN1CC1CC1 (stereo unspecified),.,.,.,/
Cc1ccc(Nc2nc(-c3ccc(O)c(O)c3)cs2)nc1,.,/,54,.
Cc1cc2cc(CNC(=O)c3ccco3)ccc2n1C,.,41,.,/
COc1ccccc1/C=C1\N=C(C(C)(C)C)OC1=O,/,.,/,/
CCOC(=O)c1nnn(-c2nonc2N)c1CS(=O)(=O)c1ccccc1,55,.,.,.
Cc1nc2sccn2c1-c1nc(-c2cc3ccccc3o2)cs1,.,.,53.8,.
O=C(Nc1ccc(N2CCOCC2)cc1)c1ccc(Cl)nc1,.,.,.,.
COc1ccc(C)cc1N(C(=O)COc1cccc(F)c1)c1nc2ccccc2s1,.,.,.,.
COc1cc(Br)cc(CNc2ccc(F)c([N+](=O)[O-])c2)c1O,.,.,.,.
Cc1sc(NC(=O)c2ccccc2)c(C(=O)N2CCN(C)CC2)c1C,86,.,.,.
O=c1[nH]c(CSc2nc(-c3ccccc3)cs2)nc2ccccc12,.,.,.,.
COc1ccc(N2CCC(CNC(=O)Nc3ccc(OC)cc3OC)C2)cc1 (stereo unspecified),.,.,90,.
Cc1cc(C(=O)N/N=C/c2cccc([N+](=O)[O-])c2O)n[nH]1,.,.,.,.
CCCN(C(=O)CCSc1ccc(F)cc1)c1c(N)n(Cc2ccccc2)c(=O)[nH]c1=O,/,.,/,/
O=C(CCNC(=O)c1ccc(Br)cc1)Nc1ccc(S(=O)(=O)Nc2ncccn2)cc1,/,.,/,/
Cc1ccc(N2NC(=O)/C(=C\c3cc4c(cc3[N+](=O)[O-])OCO4)C2=O)cc1C,.,.,100,.
O=C(CSCc1ccc(Cl)cc1)Nc1ccc(S(=O)(=O)N2CCOCC2)cc1,.,.,.,.
O=S(=O)(Nc1c(S(=O)(=O)c2ccccc2)c2nc3ccccc3nc2n1C1CCCCC1)c1ccccc1,57,.,55,.
Cc1cccc(N=C2NC(=O)/C(=C/c3cccn3C)S2)c1C,.,.,.,/
SMILES,Mcl1 Bid PPI,MCL1-BIM inh,Mcl1 Noxa PPI,Bim-Mcl-1
CC(=O)NC(=S)Nc1ccc(N2CCOCC2)c(S(=O)(=O)Nc2cc(Cl)ccc2Cl)c1,.,.,.,.
COc1cc2c(cc1OC)-c1cc(NCc3ccccn3)nc(=O)n1CC2,98,.,.,.
COc1ccc(-c2ccc(/C=C3/C(=N)N4C(C)=CSC4=NC3=O)o2)c([N+](=O)[O-])c1,.,.,59.1,.
O=C(Nc1cccc(Cl)c1)c1cc(N=Nc2ccc([N+](=O)[O-])cc2Cl)ccc1O,100,.,109,/
CC1(C)NC(=O)N(c2ccc([N+](=O)[O-])c(C(F)(F)F)c2)C1=O,/,.,/,/
CCOc1ccc(N2CC(O)=C(c3nc4ccccc4c(=O)[nH]3)C2=N)cc1,56.8,.,.,.
CCOC(=O)CSC(=S)NC(=O)c1ccc(OC)cc1,.,.,56,.
COc1ccccc1NC(=O)CSc1nc2ccccc2cc1Cc1ccccc1,73.3,.,.,.
COc1ccc(NC(=O)CN(C)CC(=O)NCC(=O)Nc2ccc(F)cc2)cc1,/,.,/,/
